Bioassay records (PubChem)
The list is not random: actives were taken first. Their share in the collection is about 4.1%.
hcDAF-12 act = activators of H. contortus DAF-12 nuclear receptor; HEK293 hcDAF-12 lit1-tk-luc reporter, luminescence; 0% DMSO, 100% Δ7-dafachronic acid; activation, % at 6.8 µM; actives 1.4% (n = 370,000);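 active means activation above the mean of all tested compounds plus 3 SD, cut at about 5.5% in these data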;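 further: 100% = response to 3 µM Δ7-dafachronic acid high control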
hgDAF12 agonist = activates the H. glycines DAF-12 receptor ligand-binding domain | actives 1.8% (n = 370,000) | HEK293 GAL4-hgDAF12 UAS-luciferase reporter, agonist luminescence; normalized to butyrate control | activation, % at 6.8 µM;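 active means activation above a cutoff set at the mean of all screened compounds plus 3 SD, cut at about 10% in these data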;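 further: 0% = DMSO wells and 100% = sodium butyrate wells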
DAX1 inh-1 = inhibitors of human orphan nuclear receptor DAX1 (NR0B1). HEK293 Gal4-DAX1 luciferase reporter, luminescence. inhibition, % at 6.75 µM. actives 0.99% (n = 340,000). AID 504766;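 active means inhibition above the mean over all tested compounds plus 3 SD, cut at about 4.2% in these data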;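 further: 0% = DAX1-transfected cells with DMSO and 100% = empty-vector control cells with DMSO; inhibition shows as a rise in luminescence from relieved DAX1 repression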
Target sequence (P51843 207-470 limits assumed): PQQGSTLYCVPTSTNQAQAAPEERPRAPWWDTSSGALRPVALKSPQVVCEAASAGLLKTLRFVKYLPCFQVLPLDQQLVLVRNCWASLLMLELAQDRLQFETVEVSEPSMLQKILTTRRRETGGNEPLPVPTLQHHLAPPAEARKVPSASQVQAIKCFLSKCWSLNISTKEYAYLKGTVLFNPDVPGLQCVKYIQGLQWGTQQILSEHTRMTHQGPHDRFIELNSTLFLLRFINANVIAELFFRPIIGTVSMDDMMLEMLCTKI
ssDAF12 agonist = activators of S. stercoralis DAF-12 nuclear receptor. HEK293 ssDAF-12/GRIP1 lit1-tk-luc reporter, luminescence; % of 3 µM dafachronic acid response. activation, % at 6.8 µM. actives 1% (n = 370,000). AID 652126;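 active means activation above the mean over all tested compounds plus 3 SD, cut at about 0.9% in these data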;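 further: 0% = DMSO-only wells and 100% = 3 µM delta7-dafachronic acid wells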
DAX1 inh-2 = inhibitors of DAX1 repression of SF-1 activated StAR promoter. HEK293T StAR-luciferase reporter, SF-1/DAX-1 repression relief. inhibition, % at 6.8 µM. actives 1.1% (n = 370,000). AID 652010;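 active means inhibition above the mean over all tested compounds plus 3 SD, cut at about 3.6% in these data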;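 further: 0% = DAX-1 cells with DMSO and 100% = cells lacking DAX-1 with DMSO; higher inhibition means more luminescence from relief of DAX-1 repression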
hgDAF12 conf = confirmation of H. glycines DAF-12 agonists; shares compounds with hgDAF12 agonist; HEK293 GAL4-hgDAF12 luciferase reporter, agonist mode; percent of butyrate response; activation, % at 6.8 µM; actives 80% (n = 3,300); AID 743050;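 active means mean activation over triplicate wells above the hit cutoff derived from the earlier primary screen, cut at about 11% in these data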;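 further: 0% = DMSO low control and 100% = 2 mM sodium butyrate high control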
LXR ag 2 = counter-screen for DAF-12 agonists: agonists of human LXR-beta | shares compounds with hgDAF12 agonist | HEK293 Gal4-LXR luciferase reporter, 24 h | activation, % at 6.8 µM | 3,300 tested, under 10 active | AID 743051;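 active means mean activation of the triplicate above a set limit carried over from the primary screen, none filed active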
Target sequence (P55055 whole entry, looked up, the tested form may be a part): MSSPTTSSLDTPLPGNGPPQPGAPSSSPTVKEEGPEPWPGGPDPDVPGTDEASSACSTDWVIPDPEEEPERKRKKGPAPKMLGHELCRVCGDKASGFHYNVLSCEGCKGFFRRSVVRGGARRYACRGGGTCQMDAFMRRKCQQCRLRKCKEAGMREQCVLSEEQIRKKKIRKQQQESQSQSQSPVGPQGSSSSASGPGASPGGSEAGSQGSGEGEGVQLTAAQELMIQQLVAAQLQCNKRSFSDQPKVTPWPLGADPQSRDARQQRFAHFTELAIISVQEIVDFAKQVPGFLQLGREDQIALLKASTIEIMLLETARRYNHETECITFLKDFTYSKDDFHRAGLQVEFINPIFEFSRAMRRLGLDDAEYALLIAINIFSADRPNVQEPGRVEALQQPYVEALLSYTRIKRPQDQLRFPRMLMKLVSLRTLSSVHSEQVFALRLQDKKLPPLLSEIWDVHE
Starred values were filed as active, the others as inactive.

`Cc1ccc(-c2cc(N)n(-c3ccc(F)cc3)n2)cc1` gave hcDAF-12 act 5.4, hgDAF12 agonist 14.7*, DAX1 inh-1 0.5, ssDAF12 agonist -0.6, DAX1 inh-2 4.3*, hgDAF12 conf 9.9 and LXR ag 2 0.6.
CCn1nc(C)cc1C(=O)N1CCc2c([nH]c3ccccc23)C1c1cc(F)ccc1F (stereo not given) was read as hcDAF-12 act 6.2*, hgDAF12 agonist 14.4*, ssDAF12 agonist 0.8, DAX1 inh-2 0.7, hgDAF12 conf 12.7* and LXR ag 2 0.5.
`c1coc(CNc2nc3ccccc3s2)c1` gave hcDAF-12 act 8.8*, hgDAF12 agonist 16.3*, DAX1 inh-1 6.5*, ssDAF12 agonist 1.9*, DAX1 inh-2 2.1, hgDAF12 conf 16.7* and LXR ag 2 1.0.
For CCc1cc2c(nc1CC)CCCN2CCOC the results were hcDAF-12 act -0.6, hgDAF12 agonist 0.4, ssDAF12 agonist -1.3 and DAX1 inh-2 -1.0.
Screening CCSCC(C)(C)n1[nH]c2ccccc2c1=O returned hcDAF-12 act 0.4, hgDAF12 agonist 14.4*, DAX1 inh-1 -0.1, ssDAF12 agonist -1.2, DAX1 inh-2 0.1, hgDAF12 conf -2.2 and LXR ag 2 0.0.
`O=C(NC1CC1c1ccccc1)N1CCC(c2nc3ccc(Cl)cc3[nH]2)CC1` (stereo not given) gave hcDAF-12 act -1.1, hgDAF12 agonist -0.6, ssDAF12 agonist -1.5 and DAX1 inh-2 -1.5.
`COc1ccccc1C(=O)O/N=C(\N)c1ccccc1Cl` gave hcDAF-12 act 4.4, hgDAF12 agonist 17.3*, DAX1 inh-1 3.2, ssDAF12 agonist 0.0, DAX1 inh-2 2.5, hgDAF12 conf 10.7* and LXR ag 2 0.4.
Screening C=CCN1C(=O)[C@@H](CC(=O)N2CCN(C(=O)C3CC3)CC2)[C@]2(C(=O)OCC)CCCCC/C=C/12 returned hcDAF-12 act 0.7, hgDAF12 agonist -0.9, ssDAF12 agonist -1.1 and DAX1 inh-2 -0.1.
Screening CCc1ccccc1CNC(=O)C1CCC(CNS(=O)(=O)c2cccc3cccnc23)CC1 (stereo not given) returned hcDAF-12 act -1.9, hgDAF12 agonist -0.7, ssDAF12 agonist -0.6 and DAX1 inh-2 -0.5.
Nc1nnc(CC(=O)N/N=C/c2ccc(-c3cccc(C(=O)O)c3)o2)s1 was read as hcDAF-12 act -0.8, hgDAF12 agonist 13.7*, DAX1 inh-1 -0.8, ssDAF12 agonist -1.2, DAX1 inh-2 2.4, hgDAF12 conf 3.5 and LXR ag 2 0.0.
`CCCNC(=O)C1CC(c2ccccc2[N+](=O)[O-])=NO1` (stereo not given) gave hcDAF-12 act 2.7, hgDAF12 agonist 2.1, DAX1 inh-1 0.9, ssDAF12 agonist -0.7 and DAX1 inh-2 0.5.
`COc1cc(/C=C/c2cc[n+](C)cc2)ccc1OCC(=O)Nc1ccccc1` gave hcDAF-12 act 0.6, hgDAF12 agonist 1.4, DAX1 inh-1 1.7, ssDAF12 agonist -0.7 and DAX1 inh-2 0.3.
CCOC(=O)/C=C/c1cccc(OC)c1O was read as hcDAF-12 act 1.8, hgDAF12 agonist 14.2*, ssDAF12 agonist 0.6, DAX1 inh-2 3.8*, hgDAF12 conf 13.7* and LXR ag 2 0.5.
`O=C(N/C=C/c1ccccc1)c1ccccc1` gave hcDAF-12 act 4.4, hgDAF12 agonist 15.0*, DAX1 inh-1 1.8, ssDAF12 agonist 0.7, DAX1 inh-2 3.0, hgDAF12 conf 15.8* and LXR ag 2 0.9.
Screening Cc1ccc(-c2nnc(-c3ccc4ccccc4c3)o2)cc1 returned hcDAF-12 act 3.2, hgDAF12 agonist 6.5, DAX1 inh-1 2.3, ssDAF12 agonist -0.4 and DAX1 inh-2 0.7.
For COC(=O)CSc1nnc(-c2cc(-c3ccccc3)n[nH]2)n1N the results were hcDAF-12 act 0.9, hgDAF12 agonist -0.4, ssDAF12 agonist -1.9 and DAX1 inh-2 -0.9.
For COC(=O)[C@]12C[C@H](CC(=O)NCc3ccc(OC)c(OC)c3)C(=O)N(Cc3cccc4ccccc34)C1=C[C@H](COCc1ccccc1)O[C@@H]2C the results were hcDAF-12 act -4.8, hgDAF12 agonist 0.2, ssDAF12 agonist -1.8 and DAX1 inh-2 -1.5.
For COC(=O)c1cc(S(=O)(=O)N2CCCN(C(C)=O)CC2)cn1C the results were hcDAF-12 act 0.0, hgDAF12 agonist 0.8, ssDAF12 agonist -1.5 and DAX1 inh-2 -1.0.
For CCCCC(=O)N1CCCC(c2nc(-c3cccc(OC)c3)no2)C1 (stereo not given) the results were hcDAF-12 act 0.9, hgDAF12 agonist 14.9*, DAX1 inh-1 1.6, ssDAF12 agonist -1.4, DAX1 inh-2 1.5, hgDAF12 conf 5.6 and LXR ag 2 0.3.
`O=C(Nc1ccc(/C=C/c2nc3ccccc3o2)cc1)c1c(F)cccc1F` gave hcDAF-12 act 2.8, hgDAF12 agonist 16.0*, DAX1 inh-1 -0.1, ssDAF12 agonist 0.0, DAX1 inh-2 0.0, hgDAF12 conf 18.9* and LXR ag 2 0.8.
Screening C/C(CC(=O)Nc1ccc(Cl)cc1C(F)(F)F)=N\NC(=O)c1cccs1 returned hcDAF-12 act 5.4, hgDAF12 agonist 14.1*, DAX1 inh-1 8.6*, ssDAF12 agonist 0.3, DAX1 inh-2 1.8, hgDAF12 conf 4.8 and LXR ag 2 0.1.
`Cc1cccc(-n2c(C)cc(/C=N\NC(=O)c3ccco3)c2C)c1` gave hcDAF-12 act 2.3, hgDAF12 agonist 9.9, DAX1 inh-1 2.2, ssDAF12 agonist -1.3 and DAX1 inh-2 2.3.
For O=C(O)c1cc(/C=C/c2ccc(N3CCOCC3)c([N+](=O)[O-])c2)nc2ccccc12 the results were hcDAF-12 act 0.5, hgDAF12 agonist -2.3, DAX1 inh-1 0.2, ssDAF12 agonist -0.7 and DAX1 inh-2 0.3.
For C/C(=N\Nc1ccc([N+](=O)[O-])cc1)c1ccco1 the results were hcDAF-12 act 3.3, hgDAF12 agonist 14.5*, DAX1 inh-1 4.8*, ssDAF12 agonist -0.3, DAX1 inh-2 0.8, hgDAF12 conf 14.6* and LXR ag 2 0.6.
For COC(=O)[C@]12C[C@H](CC(=O)N3CCCCC3)C(=O)N(Cc3cccc4ccccc34)C1=C[C@H](C(C)C)O[C@@H]2C1CC1 the results were hcDAF-12 act -1.9, hgDAF12 agonist -1.7, ssDAF12 agonist -0.9 and DAX1 inh-2 2.0.
`CC(=O)NC(=S)Nc1ccc(-c2nc3ccc(C)cc3s2)cc1` gave hcDAF-12 act 4.9, hgDAF12 agonist 15.2*, DAX1 inh-1 4.1, ssDAF12 agonist -0.3, DAX1 inh-2 2.9, hgDAF12 conf 21.9* and LXR ag 2 0.8.
For O=C(Nc1ccccc1)c1ccc(CSc2ncccn2)cc1 the results were hcDAF-12 act 3.6, hgDAF12 agonist 15.9*, DAX1 inh-1 1.4, ssDAF12 agonist 0.0, DAX1 inh-2 2.8, hgDAF12 conf 16.8* and LXR ag 2 0.9.
